In test [1] the target is 5'-AMP-activated protein kinase catalytic subunit alpha-2 (Homo sapiens) (UniProt P54646). As to conditions: at 1 µM.
The target of test [2] is T1, NUAK family SNF1-like kinase 1 (Homo sapiens) (UniProt O60285).
T1 sequence (whole entry): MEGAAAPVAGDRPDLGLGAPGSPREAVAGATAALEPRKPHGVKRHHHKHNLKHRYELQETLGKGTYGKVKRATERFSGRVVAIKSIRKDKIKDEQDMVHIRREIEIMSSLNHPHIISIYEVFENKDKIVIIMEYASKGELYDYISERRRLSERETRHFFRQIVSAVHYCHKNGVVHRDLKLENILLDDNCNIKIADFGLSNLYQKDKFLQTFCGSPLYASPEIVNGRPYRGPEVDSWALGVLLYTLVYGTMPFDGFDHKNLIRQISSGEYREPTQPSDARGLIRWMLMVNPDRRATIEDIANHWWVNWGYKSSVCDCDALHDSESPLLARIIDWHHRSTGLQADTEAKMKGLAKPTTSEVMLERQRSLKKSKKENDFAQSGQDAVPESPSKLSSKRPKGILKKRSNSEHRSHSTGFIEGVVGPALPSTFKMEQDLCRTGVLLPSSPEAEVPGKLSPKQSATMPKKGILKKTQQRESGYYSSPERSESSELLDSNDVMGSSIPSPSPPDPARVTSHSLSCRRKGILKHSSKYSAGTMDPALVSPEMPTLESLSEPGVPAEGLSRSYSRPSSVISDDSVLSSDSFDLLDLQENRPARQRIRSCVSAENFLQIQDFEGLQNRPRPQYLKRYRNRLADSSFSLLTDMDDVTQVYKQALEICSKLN
As to conditions: at 0.1 µM.

Test [3] addresses T1, NUAK family SNF1-like kinase 1 (Homo sapiens). Conditions: at 1 µM.
Test [4] addresses T2, Serine/threonine-protein kinase BRSK1 (Homo sapiens) (UniProt Q8TDC3).
T2 sequence (whole entry): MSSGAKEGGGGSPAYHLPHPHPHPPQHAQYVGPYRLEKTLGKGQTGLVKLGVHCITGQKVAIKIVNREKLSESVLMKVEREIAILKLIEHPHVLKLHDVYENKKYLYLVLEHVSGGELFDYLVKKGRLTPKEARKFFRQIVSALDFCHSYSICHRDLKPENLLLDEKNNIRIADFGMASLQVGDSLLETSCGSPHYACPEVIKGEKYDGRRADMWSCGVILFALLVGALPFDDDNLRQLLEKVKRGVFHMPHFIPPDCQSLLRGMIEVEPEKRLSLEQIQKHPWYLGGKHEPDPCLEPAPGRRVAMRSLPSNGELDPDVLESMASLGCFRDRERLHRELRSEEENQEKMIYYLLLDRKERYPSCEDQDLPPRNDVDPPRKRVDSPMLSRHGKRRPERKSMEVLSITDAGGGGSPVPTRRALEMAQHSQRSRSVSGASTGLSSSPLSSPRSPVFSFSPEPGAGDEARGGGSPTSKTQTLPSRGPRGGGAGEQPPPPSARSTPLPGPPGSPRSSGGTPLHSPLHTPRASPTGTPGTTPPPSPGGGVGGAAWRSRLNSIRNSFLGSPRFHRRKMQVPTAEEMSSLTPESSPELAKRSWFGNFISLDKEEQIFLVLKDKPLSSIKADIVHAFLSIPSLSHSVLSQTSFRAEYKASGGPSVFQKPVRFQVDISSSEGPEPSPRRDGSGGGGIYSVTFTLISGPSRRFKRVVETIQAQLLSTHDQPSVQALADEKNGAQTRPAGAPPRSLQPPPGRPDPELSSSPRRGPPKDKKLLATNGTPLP
As to conditions: at 0.1 µM.

Test [5] deals with T2, Serine/threonine-protein kinase BRSK1 (Homo sapiens). Conditions: at 1 µM.
The target of test [6] is T3, Serine/threonine-protein kinase BRSK2 (Homo sapiens) (UniProt Q8IWQ3).
T3 sequence (whole entry): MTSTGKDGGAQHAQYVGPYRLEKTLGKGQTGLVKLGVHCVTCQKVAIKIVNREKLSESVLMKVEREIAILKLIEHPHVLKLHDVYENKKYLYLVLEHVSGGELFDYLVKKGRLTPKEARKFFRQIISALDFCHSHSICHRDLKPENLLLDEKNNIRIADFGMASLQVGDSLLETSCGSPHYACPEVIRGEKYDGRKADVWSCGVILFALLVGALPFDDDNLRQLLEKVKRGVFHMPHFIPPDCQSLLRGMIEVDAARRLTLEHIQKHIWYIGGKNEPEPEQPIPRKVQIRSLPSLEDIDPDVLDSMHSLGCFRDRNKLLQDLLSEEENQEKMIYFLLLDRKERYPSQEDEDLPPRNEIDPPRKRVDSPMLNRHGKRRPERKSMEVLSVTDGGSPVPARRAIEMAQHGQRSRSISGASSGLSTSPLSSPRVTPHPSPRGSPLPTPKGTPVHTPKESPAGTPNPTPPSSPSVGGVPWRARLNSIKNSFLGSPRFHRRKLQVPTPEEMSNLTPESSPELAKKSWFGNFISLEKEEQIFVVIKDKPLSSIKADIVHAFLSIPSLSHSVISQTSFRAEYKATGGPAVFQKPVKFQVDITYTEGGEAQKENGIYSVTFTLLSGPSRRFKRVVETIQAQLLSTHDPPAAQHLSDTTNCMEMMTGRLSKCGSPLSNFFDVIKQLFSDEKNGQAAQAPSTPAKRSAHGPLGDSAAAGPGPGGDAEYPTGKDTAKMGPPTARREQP
As to conditions: at 0.1 µM.

Test [7] has as its target T3, Serine/threonine-protein kinase BRSK2 (Homo sapiens). As to conditions: at 1 µM.
Test [8] concerns the target Calcium/calmodulin-dependent protein kinase type 1D (Homo sapiens) (UniProt Q8IU85). Conditions: at 0.1 µM.
Test [9] shares this target. As to conditions: at 1 µM.
Test [10] deals with Calcium/calmodulin-dependent protein kinase type II subunit alpha (Homo sapiens) (UniProt Q9UQM7). As to conditions: at 0.1 µM.
For test [11] the target is unchanged. Conditions: at 1 µM.
Test [12] addresses Calcium/calmodulin-dependent protein kinase type II subunit delta (Homo sapiens) (UniProt Q13557). Conditions: at 0.1 µM.
Test [13] has the same target. As to conditions: at 1 µM.
For test [14], the target named is T4, Calcium/calmodulin-dependent protein kinase type IV (Homo sapiens) (UniProt Q16566).
T4 sequence (whole entry): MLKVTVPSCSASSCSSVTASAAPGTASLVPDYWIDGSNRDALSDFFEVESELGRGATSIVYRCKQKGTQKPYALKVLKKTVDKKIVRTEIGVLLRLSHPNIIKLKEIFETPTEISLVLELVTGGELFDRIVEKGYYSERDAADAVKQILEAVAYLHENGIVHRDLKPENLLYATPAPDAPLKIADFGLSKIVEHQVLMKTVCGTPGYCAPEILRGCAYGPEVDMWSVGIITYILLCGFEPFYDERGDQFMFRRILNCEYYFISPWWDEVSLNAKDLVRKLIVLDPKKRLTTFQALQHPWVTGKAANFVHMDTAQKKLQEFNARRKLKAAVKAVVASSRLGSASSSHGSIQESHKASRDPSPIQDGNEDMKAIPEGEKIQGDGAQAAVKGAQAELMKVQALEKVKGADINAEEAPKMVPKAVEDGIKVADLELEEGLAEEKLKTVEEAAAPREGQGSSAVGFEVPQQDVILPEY
As to conditions: at 0.1 µM.

In test [15] the target is T4, Calcium/calmodulin-dependent protein kinase type IV (Homo sapiens). Conditions: at 1 µM.
In test [16] the target is T5, Serine/threonine-protein kinase Chk1 (Homo sapiens) (UniProt O14757).
T5 sequence (whole entry): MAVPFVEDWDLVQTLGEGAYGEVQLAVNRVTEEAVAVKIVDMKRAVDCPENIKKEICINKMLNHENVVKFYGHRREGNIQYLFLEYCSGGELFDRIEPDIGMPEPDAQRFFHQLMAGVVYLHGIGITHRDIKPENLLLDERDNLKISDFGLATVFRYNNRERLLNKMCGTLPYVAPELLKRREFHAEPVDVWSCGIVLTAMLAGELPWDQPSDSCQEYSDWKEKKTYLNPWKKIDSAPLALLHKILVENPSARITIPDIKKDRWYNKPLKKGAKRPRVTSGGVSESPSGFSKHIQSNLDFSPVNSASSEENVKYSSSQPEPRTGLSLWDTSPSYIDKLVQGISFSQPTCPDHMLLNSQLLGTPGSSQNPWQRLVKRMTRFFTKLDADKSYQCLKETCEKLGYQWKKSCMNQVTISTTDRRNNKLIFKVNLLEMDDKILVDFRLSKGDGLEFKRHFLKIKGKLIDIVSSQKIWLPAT
As to conditions: at 0.1 µM.

In test [17] the target is T5, Serine/threonine-protein kinase Chk1 (Homo sapiens). As to conditions: at 1 µM.
Test [18] deals with Serine/threonine-protein kinase Chk2 (Homo sapiens) (UniProt O96017). As to conditions: at 0.1 µM.
Test [19] has the same target. Conditions: at 1 µM.
For test [20], the target named is Death-associated protein kinase 1 (Homo sapiens) (UniProt P53355). Conditions: at 0.1 µM.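 Further: reported figure is the mean inhibition of DAPK1.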
Chain of Death-associated protein kinase 1 (Homo sapiens) (P53355 whole entry, looked up): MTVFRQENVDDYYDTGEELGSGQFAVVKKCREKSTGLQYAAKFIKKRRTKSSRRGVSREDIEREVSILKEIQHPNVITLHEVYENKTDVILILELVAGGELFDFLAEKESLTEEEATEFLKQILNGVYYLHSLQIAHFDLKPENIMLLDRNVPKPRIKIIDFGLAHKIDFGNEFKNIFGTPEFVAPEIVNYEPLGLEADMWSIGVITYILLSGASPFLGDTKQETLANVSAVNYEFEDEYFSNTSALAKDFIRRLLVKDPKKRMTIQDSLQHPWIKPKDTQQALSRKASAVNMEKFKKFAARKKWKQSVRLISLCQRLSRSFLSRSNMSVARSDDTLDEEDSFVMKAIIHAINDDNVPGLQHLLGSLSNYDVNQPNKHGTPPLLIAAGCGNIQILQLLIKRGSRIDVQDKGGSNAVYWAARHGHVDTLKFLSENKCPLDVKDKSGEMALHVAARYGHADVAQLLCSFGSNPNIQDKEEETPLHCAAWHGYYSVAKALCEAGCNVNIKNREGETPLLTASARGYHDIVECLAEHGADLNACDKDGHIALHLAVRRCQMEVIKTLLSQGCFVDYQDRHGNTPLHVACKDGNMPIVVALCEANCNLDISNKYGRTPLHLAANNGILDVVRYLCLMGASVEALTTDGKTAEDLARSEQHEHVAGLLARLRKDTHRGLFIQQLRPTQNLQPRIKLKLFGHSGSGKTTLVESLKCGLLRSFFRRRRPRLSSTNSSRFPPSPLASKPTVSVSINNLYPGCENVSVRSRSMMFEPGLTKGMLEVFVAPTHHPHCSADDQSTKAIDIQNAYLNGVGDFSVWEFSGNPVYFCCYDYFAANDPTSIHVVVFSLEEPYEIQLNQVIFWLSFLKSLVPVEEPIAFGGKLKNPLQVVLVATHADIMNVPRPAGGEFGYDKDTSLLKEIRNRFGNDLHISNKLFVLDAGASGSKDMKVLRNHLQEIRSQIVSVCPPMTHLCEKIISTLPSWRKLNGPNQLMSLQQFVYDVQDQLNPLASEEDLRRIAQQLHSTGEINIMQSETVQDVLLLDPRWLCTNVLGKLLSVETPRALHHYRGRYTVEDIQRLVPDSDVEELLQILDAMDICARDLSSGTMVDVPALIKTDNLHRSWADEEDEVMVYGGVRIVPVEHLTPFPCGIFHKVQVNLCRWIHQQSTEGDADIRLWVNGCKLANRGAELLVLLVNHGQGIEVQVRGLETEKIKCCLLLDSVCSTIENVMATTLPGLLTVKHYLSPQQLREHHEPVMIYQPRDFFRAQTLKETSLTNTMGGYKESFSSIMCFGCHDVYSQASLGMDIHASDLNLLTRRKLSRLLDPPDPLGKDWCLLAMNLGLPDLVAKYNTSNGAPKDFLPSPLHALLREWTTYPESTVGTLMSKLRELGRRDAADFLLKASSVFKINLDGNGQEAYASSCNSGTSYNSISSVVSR

Chain of Calcium/calmodulin-dependent protein kinase type 1D (Homo sapiens) (Q8IU85 whole entry, looked up): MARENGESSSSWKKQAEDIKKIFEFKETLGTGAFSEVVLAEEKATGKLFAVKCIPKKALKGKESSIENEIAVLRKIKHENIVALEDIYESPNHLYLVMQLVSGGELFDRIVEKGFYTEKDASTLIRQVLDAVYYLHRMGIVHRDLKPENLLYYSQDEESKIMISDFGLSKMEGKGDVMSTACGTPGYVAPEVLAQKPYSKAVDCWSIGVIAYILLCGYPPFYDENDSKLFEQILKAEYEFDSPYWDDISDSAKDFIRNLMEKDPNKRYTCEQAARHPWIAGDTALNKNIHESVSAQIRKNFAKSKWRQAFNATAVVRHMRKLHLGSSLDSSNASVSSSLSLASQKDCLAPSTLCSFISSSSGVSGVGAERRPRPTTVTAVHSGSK
Chain of Calcium/calmodulin-dependent protein kinase type II subunit alpha (Homo sapiens) (Q9UQM7 whole entry): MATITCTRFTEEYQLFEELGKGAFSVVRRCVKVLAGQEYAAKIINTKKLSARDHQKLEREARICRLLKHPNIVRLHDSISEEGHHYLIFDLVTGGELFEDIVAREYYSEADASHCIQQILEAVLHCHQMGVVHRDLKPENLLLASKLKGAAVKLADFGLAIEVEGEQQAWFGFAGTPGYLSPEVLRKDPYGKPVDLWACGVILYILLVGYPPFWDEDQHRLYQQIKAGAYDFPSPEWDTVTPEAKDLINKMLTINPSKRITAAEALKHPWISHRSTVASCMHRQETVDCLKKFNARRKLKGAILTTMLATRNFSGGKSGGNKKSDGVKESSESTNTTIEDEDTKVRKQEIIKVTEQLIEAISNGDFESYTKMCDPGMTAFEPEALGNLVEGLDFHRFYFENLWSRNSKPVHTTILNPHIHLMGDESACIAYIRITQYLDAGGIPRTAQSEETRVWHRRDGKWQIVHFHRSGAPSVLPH
Chain of Calcium/calmodulin-dependent protein kinase type II subunit delta (Homo sapiens) (Q13557 whole entry): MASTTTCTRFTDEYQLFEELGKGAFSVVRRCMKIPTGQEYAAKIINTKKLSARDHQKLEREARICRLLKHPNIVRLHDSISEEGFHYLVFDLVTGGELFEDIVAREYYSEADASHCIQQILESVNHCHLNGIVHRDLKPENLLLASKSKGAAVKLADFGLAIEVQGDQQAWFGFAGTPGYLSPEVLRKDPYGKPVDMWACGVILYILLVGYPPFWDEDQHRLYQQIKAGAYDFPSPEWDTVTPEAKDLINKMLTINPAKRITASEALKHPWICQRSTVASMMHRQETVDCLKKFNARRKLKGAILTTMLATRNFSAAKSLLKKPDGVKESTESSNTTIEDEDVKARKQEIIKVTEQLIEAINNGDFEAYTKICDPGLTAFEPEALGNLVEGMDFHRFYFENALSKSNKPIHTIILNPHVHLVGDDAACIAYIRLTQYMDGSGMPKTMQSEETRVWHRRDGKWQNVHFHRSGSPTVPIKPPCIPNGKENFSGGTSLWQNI
Chain of Serine/threonine-protein kinase Chk2 (Homo sapiens) (O96017 whole entry): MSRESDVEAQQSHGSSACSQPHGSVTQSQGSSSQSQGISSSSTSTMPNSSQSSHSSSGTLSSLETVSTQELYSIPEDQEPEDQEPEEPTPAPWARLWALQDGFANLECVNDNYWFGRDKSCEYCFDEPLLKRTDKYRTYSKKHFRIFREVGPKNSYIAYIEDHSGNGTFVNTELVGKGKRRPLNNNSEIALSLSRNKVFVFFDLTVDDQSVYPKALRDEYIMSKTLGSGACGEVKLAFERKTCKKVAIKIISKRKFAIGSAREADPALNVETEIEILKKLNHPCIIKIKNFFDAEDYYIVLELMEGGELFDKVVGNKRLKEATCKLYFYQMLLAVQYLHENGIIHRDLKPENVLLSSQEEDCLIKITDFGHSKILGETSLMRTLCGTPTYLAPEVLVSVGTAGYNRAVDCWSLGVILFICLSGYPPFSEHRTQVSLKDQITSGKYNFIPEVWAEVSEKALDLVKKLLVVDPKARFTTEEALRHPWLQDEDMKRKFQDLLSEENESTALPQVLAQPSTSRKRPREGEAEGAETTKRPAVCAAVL
Chain of 5'-AMP-activated protein kinase catalytic subunit alpha-2 (Homo sapiens) (P54646 whole entry, looked up): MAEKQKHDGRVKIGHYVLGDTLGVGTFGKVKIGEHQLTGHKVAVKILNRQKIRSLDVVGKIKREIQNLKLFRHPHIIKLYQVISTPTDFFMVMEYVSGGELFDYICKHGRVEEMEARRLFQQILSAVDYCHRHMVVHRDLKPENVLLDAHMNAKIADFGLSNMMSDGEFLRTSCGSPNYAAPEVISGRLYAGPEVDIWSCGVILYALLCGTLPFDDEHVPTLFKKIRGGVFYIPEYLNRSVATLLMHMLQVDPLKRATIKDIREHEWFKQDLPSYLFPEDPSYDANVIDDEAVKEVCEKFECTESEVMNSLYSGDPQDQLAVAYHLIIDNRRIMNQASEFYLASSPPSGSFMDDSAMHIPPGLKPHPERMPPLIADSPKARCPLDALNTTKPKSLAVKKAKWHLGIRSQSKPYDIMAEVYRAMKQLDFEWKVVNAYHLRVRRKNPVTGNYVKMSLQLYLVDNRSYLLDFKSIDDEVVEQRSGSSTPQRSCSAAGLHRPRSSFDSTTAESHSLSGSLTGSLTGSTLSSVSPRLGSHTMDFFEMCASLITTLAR

Regarding `O=C(Nc1n[nH]c2cc(-c3ccccc3)ccc12)C1CC1`, the inhibition in [1] is 7.53%; in test [2] it was 4.99%; in [3], 2.6%; in [4] it was 4.46%; in [5], 21%; in test [6], 3.64%. Further, the inhibition was 19.7% in [7]; 0.34% in [8]; -0.38% in [9]; 3.14% in test [10]; 2.25% in [11]; 3.79% in test [12]. Besides, the inhibition in test [13] was 3.53%; in [14] it was -1.93%; in [15], -1.21%; in test [16], 2.36%; in test [17], 5.48%; in [18] it was 2.81%. Moreover, the results for the inhibition in test [19] and in test [20] were 3.79% and 5.91%, respectively.

`Cc1ccc(NC(=O)c2ccoc2)cc1-c1ccc(C(=O)NCC2CC2)cc1`: the inhibition was 1.09% in test [1]; -0.47% in [2]; -0.78% in [3]; 0% in test [4]; 0.43% in test [5]; 1.99% in test [6]. Also, the inhibition in test [7] was 0.95%; in test [8], -0.63%; in [9] it was -1.53%; in test [10], 1.08%; in test [11], -3.72%; in test [12], 1.18%. Besides, the inhibition was -0.48% in test [13]; -0.8% in test [14]; -1.43% in test [15]; 2% in test [16]; 1.01% in [17]; 1.96% in [18]. Moreover, the inhibition in [19] was 1.43%; in test [20] it was 3.89%.

In the case of `COc1cccc(/C=N/Nc2ncnc3c2cnn3-c2cccc(OC)c2)c1`, the inhibition in test [1] was 2.83%; in test [2], 1.95%; in [3], 3.7%; in test [4], 0.47%; in test [5] it was -0.97%; in [6], 1.04%. The inhibition in [7] was 2.41%; in test [8], -0.14%; in [9] it was 0.89%; in test [10] it was 0.99%; in [11], 1.28%; in [12], 3.36%. In addition, the inhibition was 6.18% in test [13]; -0.53% in test [14]; 0.8% in [15]; -0.79% in test [16]; -1.62% in test [17]; 3.83% in test [18]. The inhibition in test [19] was 4.99%; in test [20] it was -0.06%.

For `CS(=O)(=O)CCNCc1ccc(-c2ccc3ncnc(Nc4ccc(OCc5ccccc5)c(Br)c4)c3c2)o1`, the inhibition in test [1] is -0.88%; in test [2], -0.46%; in [3], 0.63%; in test [4] it was -1.34%; in test [5] it was 2.21%; in test [6], 1.54%. For the same compound, the inhibition in test [7] is 2.06%; in test [8], -1.35%; in test [9], -0.82%; in test [10], 2.7%; in test [11], -1.77%; in test [12] it was 2.65%. For the same compound, the inhibition in [13] was 3.02%; in [14], -1.3%; in test [15], -2.06%; in test [16], 0.41%; in test [17] it was 1.92%; in test [18] it was 2.5%. Besides, the figures for the inhibition in [19] and in test [20] were 2.92% and 3.45%, respectively.

Regarding `Fc1ccc(-c2ncn(C3CCNCC3)c2-c2ccnc(Oc3ccc(Oc4ccccc4)cc3)n2)cc1`, the inhibition is 3.68% in test [1]; 0.78% in test [2]; 0.71% in test [3]; 3.46% in [4]; -0.07% in test [5]; 1.27% in test [6]. For the same compound, the inhibition was 1.66% in test [7]; -0.26% in [8]; 3.87% in test [9]; 2.01% in [10]; 9.16% in test [11]; 3.93% in test [12]. Further, the inhibition was 10.3% in [13]; -1.5% in test [14]; 4.41% in [15]; 10.6% in [16]; 16.4% in [17]; 8.69% in test [18]. Moreover, the inhibition in [19] is 13.4%; in [20] it was 12.4%.

For the compound `NC(=O)c1cc(-c2ccncc2)cc(-c2ccccc2)c1N`, the inhibition was 4.03% in test [1]; 0.7% in test [2]; 1.68% in test [3]; 2.46% in test [4]; 4.23% in [5]; 1.64% in test [6]. The inhibition stood at 2.72% in test [7]; 0.15% in [8]; 1.27% in test [9]; 2.51% in test [10]; 3.97% in test [11]; 4.41% in [12]. The inhibition in test [13] was 4.63%; in test [14], 0.2%; in test [15], -0.82%; in [16], -1.87%; in [17], -2.65%; in [18] it was -1.34%. Moreover, the inhibition in test [19] was -0.01%; in test [20], -2.69%.

For the compound `CCS(=O)(=O)c1ccc(OC)c(Nc2ncc(-c3ccccc3Cl)o2)c1`, the inhibition in [1] was 2.95%; in test [2], 2.27%; in [3], 1.46%; in test [4], -1%; in test [5] it was -0.58%; in [6], 0.64%. Moreover, the inhibition in test [7] is -1.12%; in [8], 0.68%; in test [9], 1.43%; in test [10] it was 2.2%; in [11], 3.37%; in test [12] it was 1.45%. For the same compound, the inhibition is 1.43% in test [13]; 2.52% in test [14]; 0.4% in test [15]; 5.3% in [16]; 5.1% in test [17]; -1.42% in test [18]. Further, the inhibition was -0.76% in test [19] and 4.59% in test [20].

Values taken from ChEMBL document CHEMBL1961873, “Compounds: GSK PKIS; Assays: Nanosyn kinase panel” (2012).
